Most compounds without a hit are left out; they make up all but 3.8% or so of the library.
Sfp PPTase inh: inhibitors of Bacillus subtilis Sfp phosphopantetheinyl transferase. hit rate 3.5% among 310,000. Biochemical Sfp PPTase activity, qHTS. AID 1490. Potency, µM, usual class: inhibitors;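 also: the enzyme is Sfp with the accession as filed and its product quenches rhodamine fluorescence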
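Fluorescence-quenching assay with 15 nM Sfp, 5 uM rhodamine-CoA and 12.5 uM BHQ-2-labelled ybbR peptide in pH 7.6 Hepes/MgCl2 buffer. Enzyme was pre-incubated with compound for 15 min at room temperature. Rate was taken from the 30-min fluorescence change (525/598 nm).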
TrxR1 substrate: substrates of rat thioredoxin reductase 1; O89049; purified TrxR1 substrate turnover, NADPH consumption readout; Potency, µM (series often up to 114 µM); hit rate 0.01% among 390,000; AID 588456; also: nearly all actives have a fitted effect of over 50% in size
Target sequence (O89049 whole entry, looked up): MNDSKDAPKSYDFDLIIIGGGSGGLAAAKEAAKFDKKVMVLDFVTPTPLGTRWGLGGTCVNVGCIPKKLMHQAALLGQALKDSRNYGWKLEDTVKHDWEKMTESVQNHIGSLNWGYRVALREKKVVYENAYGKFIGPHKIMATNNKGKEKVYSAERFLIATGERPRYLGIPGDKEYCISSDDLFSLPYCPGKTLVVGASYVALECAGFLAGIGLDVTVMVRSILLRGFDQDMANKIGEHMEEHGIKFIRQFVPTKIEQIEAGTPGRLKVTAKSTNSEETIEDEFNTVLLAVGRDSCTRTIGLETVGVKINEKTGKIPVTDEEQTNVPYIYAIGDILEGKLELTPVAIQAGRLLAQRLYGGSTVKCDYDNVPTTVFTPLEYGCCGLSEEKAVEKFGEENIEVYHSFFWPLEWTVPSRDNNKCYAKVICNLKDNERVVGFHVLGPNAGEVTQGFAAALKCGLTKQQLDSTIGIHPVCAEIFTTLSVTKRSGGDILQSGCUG
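Rat TrxR1, dispensed at 90 nM, was prereduced with 400 uM NADPH (final) for 5 min at ~22 deg C, then incubated with compound 15 min before 400 uM selenite. A first-read NADPH fluorescence drop versus no-compound background flagged substrates.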
GLS inh: glutaminase GLS (human) inhibition; O94925; GLS enzymatic activity, qHTS titration; Potency, µM (series often up to 45.5 µM), actives largely listed as inhibitors; hit rate 0.21% among 410,000; AID 624170
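Compounds were pin-transferred onto hKGA, after which L-glutamine (1 mM solution) and a detection mix of glutamate oxidase, HRP and Amplex Red were added. Initial and 30 min RT fluorescence reads were collected.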
VDR inhibitor: inhibitors of human vitamin D receptor; Potency, µM, actives largely listed as inhibitors; hit rate 0.93% among 400,000; VDR-SRC2-3 peptide fluorescence polarization, 2 h; AID 504847
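After 23 nl compound addition and a short centrifugation, plates sat for 2 hours at ambient temperature; polarization of fluorescence then indicated loss of VDR binding to peptide SRC2-3.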
GCN5L2 inh: inhibitors of human GCN5L2 histone acetyltransferase; hit rate 0.21% among 390,000; Q92830; AID 504327; Potency, µM (series often up to 58.9 µM), usual class: inhibitors; GCN5L2 HAT assay, ThioGlo1 CoA-SH fluorescence
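GCN5L2 (20nM final) in 50mM HEPES, 0.1mM EDTA pH 7.5, 0.01% Tween-20 was preincubated 15 min at room temperature with compound, then given ThioGlo1 (50uM), H3(1-25) peptide (75uM) and acetyl-CoA (70uM); CoA-thiol fluorescence (Ex340/Em540) was read at 0 and 20 min.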
TrxR1 inh: rat TrxR1 inhibition; O89049; Potency, µM (highest dose often 114 µM), most hits filed as inhibitors; recombinant rTrxR1, NADPH fluorescence consumption, selenite substrate; hit rate 1% among 390,000; AID 588453; also: nearly all actives have a fitted effect of over 65% in size
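Rat TrxR1 (90 nM in the dispensed reagent) was pre-reduced with 400 uM NADPH for 5 min at room temperature, then incubated with compound for 15 min. After 400 uM selenite was added, NADPH fluorescence (Ex 340/Em 450 nm) was followed for 8 min.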
Numbers stand for hits; – = inactive; ? = inconclusive; · = no result given; ! = a repeat was not active; [ ] = dose if it differs, or a comment. Calls follow the shape of the dose curve; as a rule, active = well fitted curve in the direction sought with a large enough effect; inconclusive = small, poorly fitted or top-dose-only effect, or another doubt; inactive = no such curve, though single readings can be large; an effect the other way counts as inactive or inconclusive.

SMILES	Sfp PPTase inh	TrxR1 substrate	GLS inh	VDR inhibitor	GCN5L2 inh	TrxR1 inh
CN(C)CCCNCC(=O)Nc1ccccc1N1CCOCC1	79µM	–	–	–	–	–
CCOc1ccc(-c2nnc3ccc(SCc4ccc(C(=O)OC)o4)nn23)cc1	11.2µM	–	–	–	?	?
Nc1nonc1C(=O)N/N=C/c1ccc(-c2cccc(C(=O)O)c2)o1	56µM	·	·	·	–	·
CCCCn1c(N)c(N(CC(C)C)C(=O)c2cc(-c3ccco3)nc3ccccc23)c(=O)[nH]c1=O	·	–	–	–	–	?
COc1ccc(S(=O)(=O)NNc2nc(C)cc(C)n2)cc1[N+](=O)[O-]	50µM	–	–	–	–	–
Cc1ccc(-c2nc3cnccn3c2Nc2ccc3c(c2)OCCO3)o1	35.5µM	–	–	–	–	?
CC(=O)Nc1cc(O)c2nonc2c1O	·	3.2µM	·	4.5µM	·	5.6µM
CCNc1ncc2nc(C)c(=O)n(-c3ccc(OC)cc3)c2n1	–	·	·	–	–	·
Nc1cc(C(F)(F)F)ccc1C(=O)O	–	·	·	·	–	·
O=S(=O)(NCCC1=CCCCC1)c1c(Cl)cccc1Cl	·	–	–	–	–	–
Cc1ccc(S(=O)(=O)N2CCCOC2CNC(=O)C(=O)NCCc2ccco2)cc1 (stereo not drawn)	·	·	–	·	·	·
CCC(=O)Nc1nnc(-c2ccccn2)o1	50.1µM	–	–	–	–	–
COc1cc(CNc2ccc(N3CCOCC3)cc2)cc(Br)c1OC	?	–	–	–	–	–
COc1cccc(C2CC(=O)N3CN(c4ccccc4F)CSC3=C2C#N)c1 (stereo not drawn)	7.9µM	–	–	45µM	16µM	–
O=C(COC(=O)/C=C/c1cccs1)Nc1nc(-c2ccccc2)cs1	–	–	–	–	–	56µM
C=CCSc1nnc(-c2sc(-c3ccccc3)nc2C)n1C	–	–	·	–	–	–
CCCCN(C(=O)Cn1ncc(Cl)c(Cl)c1=O)c1c(N)n(CC(C)C)c(=O)[nH]c1=O	–	–	–	?	?	56.2µM
COC1=CC(=O)C=C(OC)C1=O	–	–	–	22.4µM	–	31.6µM
CCOC(=O)c1c(-c2ccco2)csc1NC(=O)CSc1nnc(N)s1	25µM	–	–	–	–	?
C/C(=C\c1ccccc1)CN1CCN(c2cccc(Cl)c2)CC1	–	–	–	–	–	–
CSCCOC(=O)c1[nH]c2c(c1C)C(=O)CC(c1ccco1)C2 (stereo not drawn)	45µM	–	–	–	–	–
O=S(=O)([O-])CCC[n+]1c(SCCCS(=O)(=O)O)sc2ccc(Cl)cc21	3.2µM	–	–	?	–	–
CC(C)OC(=O)CSc1ncnc2c1cnn2-c1ccccc1	–	–	–	–	–	–
O=C1/C(=C\Nc2ccc(OC(F)(F)F)cc2)CCN1c1ncccn1	–	–	–	–	–	–
CCOC(=O)c1[nH]c2cc(OC)c(OC)cc2c1NC(=O)CN1CCN(C)CC1	–	·	·	·	–	·
SMILES	Sfp PPTase inh	TrxR1 substrate	GLS inh	VDR inhibitor	GCN5L2 inh	TrxR1 inh
O=C(CSc1nnc2scc(-c3ccccc3)n12)Nc1nsc(-c2ccccc2)n1	32µM	–	–	–	–	–
O=C(Nc1nccs1)c1ccc(Br)o1	–	–	–	–	–	–
O=C(c1ccco1)N1CCN(C(c2ccc(Cl)cc2)c2nnnn2CC2CCCO2)CC1 (stereo not drawn)	56.2µM	–	–	–	–	–
Cc1n[nH]c(C)c1S(=O)(=O)N1CCCC(C(=O)NC2CCCc3ccccc32)C1 (stereo not drawn)	–	–	–	–	–	–
COc1cccc(C(=O)CSc2nnc(-c3ccco3)n2CC2CCCO2)c1 (stereo not drawn)	–	–	–	–	–	–
COc1ccc(C(=O)/C=C/c2ccc3c(c2)OCCO3)cc1	–	–	–	–	–	–
COC(=O)c1ccc(NC(=S)NC(=O)c2cccnc2)cc1	89µM	–	–	–	–	?
Cn1cc(CN(Cc2ccccn2)C[C@@H]2CCC(=O)N2)c(-c2ccccc2F)n1	79µM	–	–	–	–	–
COc1ccc2c(c1)Cc1sc(NC(=O)c3cccc(Br)c3)nc1-2	·	–	–	–	–	–
CCN(CC)c1ccc(NC(=O)c2ccccn2)cc1S(=O)(=O)Nc1ccccc1OC	·	–	–	79µM	–	–
CC(C)C/C=C1\CCc2c([nH]c3ccccc23)C1=O	–	–	–	–	–	–
CC(=O)N1CCN(C(=O)c2ccc(-c3cccc(C(F)(F)F)c3)o2)CC1	·	–	–	–	–	40µM
COc1cccc(C2=NN(C(=O)c3ccc(C)o3)C(O)(C(F)(F)F)C2)c1 (stereo not drawn)	?	–	–	–	–	–
CC(NC(=O)Cc1cccs1)C(c1cccs1)N1CCN(c2ccccc2)CC1 (stereo not drawn)	·	–	–	–	·	–
COc1cc(C(O)c2nc(-c3ccncc3)cs2)ccc1F (stereo not drawn)	·	·	–	·	·	·
Cn1c(SCC(=O)c2ccccc2F)nnc1C1CC1	50.1µM	–	–	?	–	?
CCOC(=O)C1=C(COC(=O)/C=C/c2ccccc2)NC(=O)NC1C (stereo not drawn)	·	–	–	–	–	–
COc1cccc(Cn2cccc(NC(=O)Nc3ccccc3C)c2=O)c1	–	–	–	–	–	–
CCN(CC)CCSC(=O)C(c1ccccc1)c1ccccc1	–	·	–	25µM	?	·
O=C(N[C@@H](Cc1ccccc1)C(=O)N[C@@H](Cc1ccccc1)C(=O)O)OCc1ccccc1	·	–	–	–	–	–
O=C(Nc1cccc(-c2nc3ccccc3o2)c1)c1ccc(-c2ccc(Br)cc2)o1	·	–	–	–	–	–
N[C@@H](CS(=O)O)C(=O)O	56µM	–	·	–	–	?
CC(Oc1ccccc1F)C(=O)NNC(=O)CCNC(=O)c1ccco1 (stereo not drawn)	·	–	–	–	–	–
Cc1ccc(/C=C/C(=O)Nc2ccc([N+](=O)[O-])cc2)o1	14µM	–	–	–	–	?
COc1cc(NC(=S)Nc2cccc(Cl)c2Cl)c(OC)cc1Cl	50.1µM	–	–	–	–	–
NCCOB(c1ccccc1)c1ccccc1	56µM!	·	·	14µM	?	·

Assay outcomes deposited in PubChem BioAssay by National Center for Advancing Translational Sciences (NCATS).
